Compound activity (PubChem)
Gal4-VP16 FLuc: VP16 counterscreen qHTS for inhibitors of ROR gamma transcriptional activity; actives 3.5% (n = 310,000); Drosophila S2 Gal4-VP16 UAS-luciferase, luminescence, 20 h; Potency, µM (titrated, usually from 53.6 µM), for inactives: at the top dose activity, negative = inhibition, hits mostly inhibitors;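 note: Gal4-VP16 expression switched on by copper sulfate through the metallothionein promoter; % is set by controls: 0 for no effect and ±100 for the full control effect; nearly all actives have a fitted effect of over 50% in size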
S2 tox: Viability Counterscreen for Primary qHTS for Inhibitors of ATXN expression | S2 cells (HEK-293 line with an ATXN2-luciferase reporter) viability, CellTiter-Fluor protease fluorescence, 24 h | Potency, µM (titrated, usually from 56.7 µM), actives largely listed as cytotoxic | actives 0.49% (n = 400,000) | AID 651635, 2014; note: nearly all actives have a fitted effect of over 40% in size
TGFb inhibitor: qHTS for Inhibitors of TGF-b | HepG2 CAGA-GFP TGF-b/SMAD3 reporter, GFP fluorescence, 18 h; TGF-beta stimulated, 500 pg/mL final | Potency, µM (highest dose often 46.1 µM), without a hit: at the top dose activity, negative = inhibition, most hits filed as inhibitors | actives 1.2% (n = 410,000) | AID 588855, 2011; note: % is set by controls: 0 for no effect and ±100 for the full control effect; nearly all actives have a fitted effect of over 65% in size
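Inhibition of TGF-beta-driven CAGA-GFP reporter expression in HEPG2 cells is measured by cellular GFP fluorescence after 18 h stimulation with 500 pg/mL recombinant TGF-beta in 1% FBS medium at 37 degrees C.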
HepG2 viability: qHTS for Inhibitors of TGF-b: Cytotox Counterscreen | AID 588856, 2011 | HepG2 CAGA-GFP viability, ATP luminescence, 18 h | Potency, µM (series often up to 46.1 µM), inactives show top-dose activity change, negative = cytotoxicity, usual class: cytotoxic | actives 0.76% (n = 410,000)
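HepG2 CAGA-GFP cells (1000/well, DMEM with 1% FBS) received compound, then TGF-beta at 500 pg/mL final, and were incubated 18 hours at 37 degrees C. Viability was read by CellTiter-Glo luminescence. Media-only wells were set as complete cell-killing and DMSO as no toxicity.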
ATXN2 expr inh: Primary qHTS for Inhibitors of ATXN expression | Potency, µM (doses to about 57 µM), for the others: at the highest dose activity change, negative = inhibition, hits mostly inhibitors | actives 0.72% (n = 360,000) | HEK-293 ATXN2-luciferase reporter, luminescence, 24 h | AID 1745845, 2022; note: % is set by controls: 0 for no effect and ±100 for the full control effect; nearly all actives have a fitted effect of over 55% in size
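ATXN2-luciferase reporter cells (luciferase flanked by upstream and downstream ATXN2 gene portions) were treated 24 h at 37 °C with compounds at up to 57 uM. SteadyGlo luminescence gave expression; GF-AFC fluorescence gave viability.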
RORg inh: qHTS for inhibitors of ROR gamma transcriptional activity; Drosophila S2 Gal4-RORgamma UAS-luciferase reporter, 20 h; Potency, µM (series often up to 53.6 µM), for inactives: top-dose activity change, negative = inhibition, hits mostly inhibitors; actives 5.4% (n = 310,000); AID 2551, 2010; Nuclear receptor ROR-gamma (Mus musculus), P51450; note: % is set by controls: 0 for no effect and ±100 for the full control effect; nearly all actives have a fitted effect of over 60% in size
Target sequence (P51450 whole entry, looked up, the tested form may be a part): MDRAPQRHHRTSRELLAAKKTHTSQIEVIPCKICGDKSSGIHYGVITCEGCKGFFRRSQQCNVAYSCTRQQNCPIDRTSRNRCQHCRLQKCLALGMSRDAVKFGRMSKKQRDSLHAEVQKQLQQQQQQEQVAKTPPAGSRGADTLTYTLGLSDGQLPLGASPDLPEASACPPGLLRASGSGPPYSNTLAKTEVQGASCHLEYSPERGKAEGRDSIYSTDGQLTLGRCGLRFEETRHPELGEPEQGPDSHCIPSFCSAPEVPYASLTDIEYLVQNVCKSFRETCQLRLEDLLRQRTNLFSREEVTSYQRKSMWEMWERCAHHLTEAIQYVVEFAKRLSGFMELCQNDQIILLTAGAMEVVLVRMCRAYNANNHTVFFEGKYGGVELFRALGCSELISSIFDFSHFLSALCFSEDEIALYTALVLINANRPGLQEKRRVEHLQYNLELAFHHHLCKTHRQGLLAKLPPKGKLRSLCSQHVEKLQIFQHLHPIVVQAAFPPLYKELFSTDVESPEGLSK
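Stable Schneider cell line, Gal4 DNA-binding domain fused to ROR gamma, UAS-luciferase. Cmpd 1 hr RT → CuSO4 700 uM final → 20 hr RT → luciferase reagent 10 min → luminescence.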
* hit, by the source's call; i = inactive; ? = inconclusive; · = no result shown; ! = a repeat was not active; [ ] = remark or other dose. Only some compounds are listed: those with a hit (about 6.1% of all), similar ones and a draw of the others. Calls come from the whole dose curve; as a rule, active = well fitted curve in the direction sought with a large enough effect; inconclusive = small, poorly fitted or top-dose-only effect, or another doubt; inactive = no such curve, though single readings can be large; an effect the other way counts as inactive or inconclusive. Potency is the fitted concentration of half-maximal effect.

SMILES | Gal4-VP16 FLuc | S2 tox | TGFb inhibitor | HepG2 viability | ATXN2 expr inh | RORg inh
CCn1c(-c2ccccc2F)nc2cc(NC(C)=O)cc(C(=O)N(C)Cc3c(C)nc4ccccn34)c21 | · | i | · | · | · | ·
Cn1c(-c2c(N)n(C3CCCC3)c3nc4ccccc4nc23)nc2ccccc21 | 5.6µM* | · | ? | -24% | -19% | 3.5µM*
CC1C/C(=N/Nc2nc3ccccc3[nH]2)CC(C)(C)C1 (centres undefined) | 8.9µM* | i | ? | -30% | -18% | 3.2µM*
CCOC(=O)c1ccc(NC(=O)Cn2ncc(Cl)c(Cl)c2=O)cc1 | 10µM* | ? | ? | 16µM* | ? | ?
COc1ccccc1CN(Cc1nc2ccccc2c(=O)[nH]1)C(=O)Nc1ccccc1C | ? | i | -21% | -33% | 9% | 10µM*
O=[N+]([O-])c1cc([N+](=O)[O-])c(Oc2ccc(Cl)c3cccnc23)cc1NN1CCCCC1 | ? | ? | 25% | 15% | 0% | 6.3µM*
Cc1ccc(NC(=O)C2CCN(c3nc4ccccc4nc3C(F)(F)F)CC2)cc1F | · | i | -9% | -11% | ? | ·
COc1ccc(/C=C2\CCc3ccccc3C2=O)cc1OC | -10% | i | ? | 9% | 42% | 44%
FC(F)(F)c1cc(-c2ccccc2)nc2cc(-c3ccc(Br)cc3)nn12 | · | i | 16% | 2% | 8% | ·
COC(=O)c1ccc(-n2c(C)cc(-c3csc(NC(=O)c4ccc(S(=O)(=O)N(C)C)cc4)n3)c2C)cc1 | -10% | i | ? | 13µM* | -1% | 7%
N[C@@H](C(=O)N[C@@H]1C(=O)N2C(C(=O)O)=C(CSc3cn[nH]n3)CS[C@H]12)c1ccc(O)cc1 | · | i | · | · | · | ·
N#CCSc1nc2ccc(N3CCCCC3)cc2c(=O)n1Cc1ccccc1 | ? | i | -2% | 17% | 17% | 3.5µM*
CCOC(=O)c1c(N)n(-c2ccccc2CC)c2nc3ccccc3nc12 | · | i | 40% | -2% | -1% | ·
CCCCn1c(O)c(N=Nc2ccccn2)c2ccccc21 | ? | i | ? | -12% | 21% | 10µM*
O=C1CC(SCCO)C(=O)N1c1ccccc1 (centres undefined) | 1% | i | 4% | 2% | 2% | 28%
Cc1nn(C)c(C(=O)NNC(=S)NCC(C)C)c1Cl | -19% | i | -2% | 13% | 2% | 3.2µM*
Cc1cc(C)c2sc(N(CCN(C)C)C(=O)CCS(=O)(=O)c3ccccc3)nc2c1 | ? | ? | -33% | -94% | ? | ?
O=C(N/N=C/c1ccc[nH]1)c1cc(-c2ccc(Cl)cc2)nc2ccccc12 | 5.6µM* | i | -18% | -19% | ? | 1.4µM*
O=C(NCCN1CCOCC1)C1(C(F)(F)F)C/C(=C\CCO)CCCO1 (centres undefined) | -24% | · | 3% | -17% | · | -1%
CC(=O)N(/N=C1\Sc2ccccc2C1=O)c1cccc(C)c1 | ? | ? | ? | -29% | 45% | 7.1µM*
C=CCNC(=S)NN(c1ccccc1)c1ccccc1 | 6.3µM* | i | 17% | 5% | -18% | 2µM*
S=C(Nc1ccccc1)Nc1ccc(Br)cn1 | 5.6µM* | i | 5% | -10% | · | 0.89µM*
Cc1ccc(C(NC(=O)C(C)C)c2cc([N+](=O)[O-])c3cccnc3c2O)cc1 (centres undefined) | ? | i | -15% | -4% | ? | 2.2µM*
CC(C)OCCCn1c(SCC(=O)Nc2ccccc2C(F)(F)F)nc2nccnc2c1=O | 3% | i | 13% | 2.5µM* | 6% | -4%
COc1cccc(CN2CCC2(C)C(=O)Nc2cccc3cccnc23)c1OC (centres undefined) | · | ? | 11µM* | -57% | 2.5µM* | ·
SMILES | Gal4-VP16 FLuc | S2 tox | TGFb inhibitor | HepG2 viability | ATXN2 expr inh | RORg inh
CCOc1ccccc1NS(=O)(=O)c1ccc2oc(=O)c3ncn(C)c3c2c1 | · | ? | ? | -67% | ? | ·
C#CCn1cc(/C=N/NC(=O)c2cc3ccccc3o2)c2ccccc21 | ? | i | 7% | -20% | 34% | 18µM*
Nc1nnc(SCC(=O)Nc2cccc(S(=O)(=O)N3CCOCC3)c2)s1 | · | ? | ? | -20% | -3% | ·
CCn1c(=N)n(CC(=O)C(C)(C)C)c2ccccc21 | 3.2µM* | i | ? | -28% | -6% | ?
COc1ccc(/C=C2/SC(=S)N(CCCC(=O)Nc3ccc(O)cc3)C2=O)cc1OC | -7% | i | -13% | -14% | -21% | 11%
COc1cccc(OCCSc2nc(N)cc(N)n2)c1 | 6.3µM* | i | -8% | -19% | 29% | 7.9µM*
CC(=O)Nc1ccc(C(=O)N/N=C/C2CC3C=CC2C3)cc1 (centres undefined) | -7% | i | 6% | -5% | · | 4%
Cc1ccccc1NC(=O)CCc1c(C)nc2c(c1C)c(=O)n(C)c(=O)n2C | · | i | -3% | -14% | -1% | ·
O=C(C1CCCCC1)N1CC(=O)N2CCCc3ccccc3C2C1 (centres undefined) | · | i | · | · | -14% | ·
O=C(Nc1nc2ccc(S(=O)(=O)N3CCCC3)cc2s1)c1ccccn1 | ? | ? | -1% | -8% | -37% | 2.8µM*
COc1ccccc1N1CCN(C(=S)NC(=O)/C=C/c2ccccc2)CC1 | 7.1µM* | i | -23% | -13% | 27% | 0.89µM*
Cc1ccc2[nH]c3c(c2c1)CN(C(=O)CC1(c2ccccc2)CC(=O)N(Cc2cccnc2)C1=O)CC3 (centres undefined) | · | i | · | · | · | ·
O=C(NCc1ccccn1)C(=O)Nc1nc(-c2ccccc2)cs1 | ? | i | 18% | -19% | 14% | 10µM*
COC(=O)C1=C(C)N(Cc2ccccc2)C(=S)N[C@H]1CCc1ccccc1 | ? | · | · | · | · | 4.5µM*
Cc1nnc(NC(=O)c2nc(S(=O)(=O)Cc3ccccc3)ncc2Cl)s1 | 13µM* | 32µM* | ? | -130% | ? | 7.9µM*
Nc1nccc(Oc2ccc(NC(=O)c3c[nH]cc(-c4ccc(F)cc4)c3=O)cc2F)c1Cl | · | · | · | · | 31µM* | ·
CCOc1ccc2[nH]c(=O)c(CN(CCN3CCCC3)C(=S)Nc3ccccc3OCC)cc2c1 | ? | ? | 16µM* | 14µM* | -34% | 7%
O=C(Nc1ccc2c(c1)OCO2)C1CC(c2ccccc2O)=NO1 (centres undefined) | ? | i | 15% | 5% | 12% | 1.6µM*
